The values below come from PubChem BioAssay (Tox21).

A short description of experiment [1]: Nuclear factor erythroid 2-related factor 2/antioxidant responsive element (Nrf2/ARE) small molecule agonists: qHTS cell viability counter screen in human keratinocytes (AID 1919968; active means well fitted curve in the direction sought with a large enough effect in the repeat runs; an effect the other way counts as inactive or inconclusive; further: nearly all actives have a fitted effect of over 55% in size; further: potency means the concentration at half of the fitted maximal effect). The method in brief: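 Parallel cytotoxicity read: KeratinoSens HaCaT cells, compound treatment 23 h, viability by CellTiter-Fluor fluorescence 1 h post-reagent.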
In general terms: qHTS replaces the single test concentration by a dilution series.

The target in experiment [2] is KiSS-1 receptor (Homo sapiens) (UniProt Q969F8). Briefly: Human kisspeptin (KISS1R) small molecule agonists, calcium flux assay in KISS1R-HEK293 cells (AID 1920064; active means well fitted curve in the direction sought with a large enough effect in the repeat runs; an effect the other way counts as inactive or inconclusive). Put shortly: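 Triplicate 15-concentration series were applied to dye-loaded human KISS1R HEK293 cells, and agonist-evoked calcium fluorescence was captured for 3 min.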
Chain of KiSS-1 receptor (Homo sapiens) (Q969F8 whole entry, looked up): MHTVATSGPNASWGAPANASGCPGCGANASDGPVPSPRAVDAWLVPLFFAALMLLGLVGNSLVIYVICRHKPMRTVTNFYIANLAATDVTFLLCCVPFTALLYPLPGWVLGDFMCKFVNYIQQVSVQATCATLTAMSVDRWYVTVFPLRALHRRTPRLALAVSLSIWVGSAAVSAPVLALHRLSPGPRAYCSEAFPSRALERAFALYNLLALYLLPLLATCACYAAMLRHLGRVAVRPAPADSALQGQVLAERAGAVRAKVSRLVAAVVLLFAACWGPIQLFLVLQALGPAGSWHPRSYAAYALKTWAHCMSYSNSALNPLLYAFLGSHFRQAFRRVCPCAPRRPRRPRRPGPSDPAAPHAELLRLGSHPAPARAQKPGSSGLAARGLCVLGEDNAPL
Background: Calcium assays in cells follow changes in intracellular calcium, usually with a dye or a luminescent sensor.

Experiment [3] is described as follows: G protein-coupled receptor (GPCR) small molecule agonists, calcium flux assay: HEK293 wild type cell line counter screen (AID 1920065). Put shortly:
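Non-specific calcium responders were flagged by adding DMSO-dissolved compounds to dye-loaded cells and reading 480/540 nm fluorescence each second for 3 min; ATP served as positive control.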

Experiment [4] is described as follows: p53 small molecule agonists, cell-based qHTS assay with human liver microsomes: qHTS cell viability counter screen (AID 1963579). Further: nearly all actives have a fitted effect of over 45% in size. Further: potency means the concentration at half of the fitted maximal effect. Put shortly: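 In this multiplexed counter screen, the reporter plates were subsequently treated with CellTiter-Glo so that cell viability, reflected by luminescence, could be recorded for p53RE-bla cells dosed 16 h with compounds under microsomal activation (HLM and NADPH).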

Experiment [5] can be described thus: p53 small molecule agonists, cell-based qHTS assay with rat liver microsomes: qHTS cell viability counter screen (AID 1963580). Further: nearly all actives have a fitted effect of over 45% in size. Further: potency means the concentration at half of the fitted maximal effect. The method in brief:
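Cytotoxicity counter screen: intracellular ATP read by CellTiter-Glo luminescence in the p53 reporter wells. HCT-116 p53RE-bla cells were treated for 16 h at 37 C alongside rat liver microsomes and NADPH, each 0.5 mg/mL final.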

Experiment [6] can be described thus: p53 small molecule agonists, cell-based qHTS assay: qHTS cell viability counter screen (AID 1963581). Further: nearly all actives have a fitted effect of over 45% in size. Further: potency means the concentration at half of the fitted maximal effect. The method in brief:
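Multiplexed with the reporter read, a CellTiter-Glo step (30 min, room temperature) gauges ATP-based viability of HCT-116 p53RE-bla cells after 16 h compound incubation at 37 C.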

Experiment [7] deals with 5-hydroxytryptamine receptor 2A (Homo sapiens) (UniProt P28223). The experiment in a line: 5-hydroxytryptamine receptor 2A (HTR2A) small molecule agonists, cell-based qHTS assay (AID 1963587). Further: nearly all actives have a fitted effect of over 30% in size. Further: potency means the concentration at half of the fitted maximal effect. The method in brief: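 Kinetic calcium-flux fluorescence (2 min, 1 sec intervals) after compound addition in agonist mode. HTR2A-CHO cells were cultured 18 h, then dye-loaded 1 h at 37 C.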
Chain of 5-hydroxytryptamine receptor 2A (Homo sapiens) (P28223 whole entry, looked up): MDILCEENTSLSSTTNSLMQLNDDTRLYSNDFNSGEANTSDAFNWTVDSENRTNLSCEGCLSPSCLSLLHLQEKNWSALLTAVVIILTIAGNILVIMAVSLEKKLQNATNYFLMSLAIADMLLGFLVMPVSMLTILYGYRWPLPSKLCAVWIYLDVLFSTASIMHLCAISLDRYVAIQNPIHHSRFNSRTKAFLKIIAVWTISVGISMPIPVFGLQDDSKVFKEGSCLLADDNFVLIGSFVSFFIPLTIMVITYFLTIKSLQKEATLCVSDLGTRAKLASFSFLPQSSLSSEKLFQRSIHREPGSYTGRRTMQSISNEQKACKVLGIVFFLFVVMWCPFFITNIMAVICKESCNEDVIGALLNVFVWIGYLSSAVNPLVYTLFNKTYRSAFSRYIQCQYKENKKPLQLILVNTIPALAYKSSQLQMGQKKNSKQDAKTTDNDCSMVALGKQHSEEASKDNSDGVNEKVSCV

Experiment [8] addresses Muscarinic acetylcholine receptor M1 (Homo sapiens) (UniProt P11229). The experiment in a line: Cholinergic receptor muscarinic 1 (CHRM1) small molecule agonists, cell-based qHTS assay (AID 1963589). Further: nearly all actives have a fitted effect of over 35% in size. The method in brief: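 qHTS, 15-point titration, 3 independent runs: compounds pin-transferred onto dye-loaded CHRM1-CHO cells (human M1), calcium fluorescence followed every second to detect agonism.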

Experiment [9] can be described thus: cAMP Responsive Elements (CRE) small molecule agonists, cell-based qHTS assay (AID 1963590). The method in brief:
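Quantitative HTS for CRE agonists: HEK 293T CRE-bla cells, overnight plating, 3 h compound incubation at 37 C/5% CO2, then 2 h room-temperature LiveBLAzer B/G FRET substrate loading.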

The nature of experiment [10]: cAMP Responsive Elements (CRE) small molecule antagonists, cell-based qHTS assay (AID 1963591; active means well fitted inhibition curve with a large enough effect in the signal ratio in the repeat runs, not every such curve was filed as active; the % refers to the signal ratio). The method in brief:
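Fluorescence intensity from cleaved LiveBLAzer B/G substrate (2 h, room temperature) quantified CRE-bla activity in HEK 293T cells exposed 3 h to compound with 0.25 uM final NKH477.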

The target in experiment [11] is Beta-2 adrenergic receptor (Homo sapiens) (UniProt P07550). The experiment in a line: Adrenergic beta2 receptor (ADRB2) small molecule antagonists, cell-based qHTS assay (AID 1963592). Further: series mostly up to about 92 µM; nearly all actives have a fitted effect of over 50% in size. Put shortly:
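Assay format: CHO-ADRB2 cells, 18-20hr seeding at 37C/5% CO2, then compound plus 1nM isoproterenol agonist mix for 0.5hr RT. Homogeneous time-resolved fluorescence cAMP detection after 1hr, expressed as 665/615 nm ratio.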

The target is the same in experiment [12]. The experiment in a line: Adrenergic beta2 receptor (ADRB2) small molecule agonists, cell-based qHTS assay (AID 1963593).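 Further: CHO cells stably overexpressing human ADRB2.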 Put shortly:
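CHO cells stably over-expressing ADRB2 were plated overnight at 37C, then dosed with compounds plus a stimulation mix containing 100uM IBMX and 25uM Ro-20-1724 for 0.5hr at room temperature. cAMP was measured by HTRF competition, 1hr.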

Experiment [13] has as its target D(2) dopamine receptor (Homo sapiens) (UniProt P14416). The experiment in a line: Dopamine D2 receptor (DRD2) small molecule agonists, cell-based qHTS assay (AID 1963594). Further: nearly all actives have a fitted effect of over 35% in size. The method in brief: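 cAMP accumulation in DRD2-HEK293 cells measured by HTRF after 1 h detection; compounds added 10 min before NKH477 (200nM […]) forskolin-analogue stimulation, 30 min at room temperature, with Ro20-1724 present at 0.1 mM final.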

For experiment [14] the target is unchanged. The experiment in a line: Dopamine D2 receptor (DRD2) small molecule antagonists, cell-based qHTS assay (AID 1963595; active means well fitted inhibition curve with a large enough effect in the signal ratio in the repeat runs, with a control signal flat; the % refers to the signal ratio; further: potency means the concentration at half of the fitted maximal effect). The method in brief: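 In this cell-based antagonist screen, compounds act for 10 min at room temperature before a 30 min challenge with 12 nM quinpirole and 200 nM NKH477. cAMP is quantified by HTRF competition in DRD2-HEK293 cells containing 0.1 mM Ro20-1724.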

The target of experiment [15] is 5-hydroxytryptamine receptor 2A (Homo sapiens) (UniProt P28223). Briefly: 5-hydroxytryptamine receptor 2A (HTR2A) small molecule antagonists, cell-based qHTS assay (AID 1963586). Further: nearly all actives have a fitted effect of over 45% in size. The method in brief: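 CHO cells stably expressing human HTR2A were plated for 18 h at 37 C, then loaded with calcium dye for 1 h. Compounds were preincubated 5 min at room temperature before DOI (4 nM solution) was added. Kinetic fluorescence was read for 3 min.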

Experiment [16] concerns the target Muscarinic acetylcholine receptor M1 (Homo sapiens) (UniProt P11229). Briefly: Cholinergic receptor muscarinic 1 (CHRM1) small molecule antagonists, cell-based qHTS assay (AID 1963588). Further: nearly all actives have a fitted effect of over 40% in size. Put shortly: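 Compounds were tested at 15 concentrations in three independent runs. Dye-loaded CHRM1-CHO cells were exposed 5 min at room temperature before stimulation by acetylcholine added at 50nM. Intracellular calcium was read kinetically on FDSS for 3 min.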

Experiment [17] is described as follows: p53 small molecule agonists, cell-based qHTS assay with rat liver microsomes (AID 1963578). Put shortly: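 With rat liver microsomes and NADPH present (0.5 mg/mL final each), p53RE-bla cells are treated with compound for 16 h at 37 C. LiveBLAzer detection mixture is then applied for 2 h at room temperature in the dark.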
Experiment [18] can be described thus: p53 small molecule agonists, cell-based qHTS assay (AID 1963582; active means well fitted activation curve with a large enough effect in the signal ratio in the repeat runs, not every such curve was filed as active; the % refers to the signal ratio). The method in brief: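 Beta-lactamase reporter cells (p53RE-bla) treated with compounds for 16 h at 37 C; FRET substrate, 2 h, room temperature; fluorescence intensity.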
Experiment [19] is described as follows: p53 small molecule agonists, cell-based qHTS assay with human liver microsomes (AID 1963577).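 Further: p53 response element beta-lactamase reporter cells with liver microsomes plus NADPH.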 Put shortly: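 16 h, 37 C exposure of p53RE-bla cells to compounds with human liver microsomes and NADPH (0.5 mg/mL final each); detection via LiveBLAzer mixture, 2 h dark at room temperature.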

Unmarked numbers belong to inactive results. Results filed as inconclusive are left out. The source made the active and inactive calls. Unless noted, the call rests on the fitted dose curve.
On the % scale 0 is the no-effect control and ±100 the full control effect.

Chain of Beta-2 adrenergic receptor (Homo sapiens) (P07550 whole entry, looked up): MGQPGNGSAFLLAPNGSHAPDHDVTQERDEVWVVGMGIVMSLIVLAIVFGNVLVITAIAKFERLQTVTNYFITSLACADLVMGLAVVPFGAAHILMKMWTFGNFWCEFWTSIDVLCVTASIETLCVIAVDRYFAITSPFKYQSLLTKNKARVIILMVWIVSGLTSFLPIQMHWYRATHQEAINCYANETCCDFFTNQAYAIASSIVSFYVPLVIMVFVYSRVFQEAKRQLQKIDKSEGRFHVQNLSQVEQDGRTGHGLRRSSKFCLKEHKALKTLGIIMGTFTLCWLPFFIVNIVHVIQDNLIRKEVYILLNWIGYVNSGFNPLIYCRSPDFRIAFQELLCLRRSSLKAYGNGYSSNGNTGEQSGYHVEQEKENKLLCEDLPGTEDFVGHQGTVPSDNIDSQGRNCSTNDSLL
Chain of D(2) dopamine receptor (Homo sapiens) (P14416 whole entry, looked up): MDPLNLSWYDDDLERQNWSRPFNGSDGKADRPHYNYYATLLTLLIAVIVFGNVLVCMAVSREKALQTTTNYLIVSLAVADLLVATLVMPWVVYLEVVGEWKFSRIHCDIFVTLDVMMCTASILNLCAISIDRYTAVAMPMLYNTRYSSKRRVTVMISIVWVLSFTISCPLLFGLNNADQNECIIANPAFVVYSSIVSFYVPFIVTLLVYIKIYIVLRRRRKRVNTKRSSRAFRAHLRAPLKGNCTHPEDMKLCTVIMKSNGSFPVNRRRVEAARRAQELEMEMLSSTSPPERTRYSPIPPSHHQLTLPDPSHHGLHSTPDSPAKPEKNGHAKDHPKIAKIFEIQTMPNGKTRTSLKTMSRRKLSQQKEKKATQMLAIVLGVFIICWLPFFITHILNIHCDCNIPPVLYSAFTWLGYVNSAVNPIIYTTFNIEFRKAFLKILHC
Chain of Muscarinic acetylcholine receptor M1 (Homo sapiens) (P11229 whole entry, looked up): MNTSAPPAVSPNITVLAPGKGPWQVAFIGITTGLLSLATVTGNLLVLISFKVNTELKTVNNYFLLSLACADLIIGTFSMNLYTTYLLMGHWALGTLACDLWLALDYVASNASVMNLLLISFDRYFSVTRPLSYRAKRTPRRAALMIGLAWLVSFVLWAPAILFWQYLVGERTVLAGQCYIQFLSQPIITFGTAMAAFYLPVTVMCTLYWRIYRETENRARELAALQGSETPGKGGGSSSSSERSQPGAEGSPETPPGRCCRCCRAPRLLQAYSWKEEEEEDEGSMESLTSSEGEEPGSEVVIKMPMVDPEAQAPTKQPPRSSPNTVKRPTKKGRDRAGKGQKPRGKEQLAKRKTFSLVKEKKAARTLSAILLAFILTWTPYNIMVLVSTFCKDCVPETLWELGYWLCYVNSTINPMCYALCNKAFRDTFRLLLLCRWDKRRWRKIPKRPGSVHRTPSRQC

Consider `N=C1N=C(N)c2cc3ccccc3cc21`, for which the Potency in experiment [1] is 24.3 µM (active); in [4], 45.8 µM (active); in [5], 45.8 µM (active); in experiment [6] it was 23.6 µM (active). In addition, the Potency entry in experiment [2], in experiment [3], in [7] and in experiment [8] was “inactive” in each case.
Turning to `CN1CCC[C@@H]1c1cccnc1`, the Potency result in [1], in experiment [2], in experiment [3], in experiment [4], in experiment [5] and in experiment [6] was “inactive” throughout. The Potency entry in [9], in [10], in experiment [11], in [12], in [13] and in experiment [14] was “inactive” each time.
On to `C[C@@H](Oc1ccc(CNC(=O)c2cccnc2Oc2ccc3c(c2)OCO3)c(F)c1)C(=O)O`, for which the Potency result in experiment [1], in experiment [2], in experiment [3], in experiment [4], in [5] and in experiment [15] was “inactive” throughout. Further, the Potency result in [7], in [16], in [8], in experiment [9], in experiment [11] and in [13] was “inactive” in each case. The Potency result in experiment [14] is “inactive”.
On to `C[C@@H]1C[C@H]2[C@@H]3C[C@H](F)C4=CC(=O)C(Cl)=C[C@]4(C)[C@@]3(F)[C@@H](O)C[C@]2(C)[C@@]1(O)C(=O)CO`, for which the Potency entry in experiment [1], in experiment [2], in experiment [17], in [4], in [5] and in experiment [6] was “inactive” in each case. The Potency result in experiment [18], in experiment [15], in [7], in [16], in experiment [8] and in experiment [9] was “inactive” throughout. Besides, the Potency result in experiment [10], in experiment [11], in [13] and in experiment [14] was “inactive” in each case.
`CCCCCCCCCCCCCCCCN`: the Potency result in [1], in experiment [3], in experiment [19], in [17], in [4] and in [5] was “inactive” each time. In addition, the Potency entry in experiment [6], in experiment [18], in experiment [16], in [8], in experiment [9] and in experiment [10] was “inactive” throughout. The Potency result in [11] and in experiment [13] was “inactive” throughout. For the same compound, in experiment [7], the Potency is 23.9 µM (active).
`CC(C)CCCC(C)CC=O` (configuration not stated): the Potency entry in [1], in experiment [19], in [17], in experiment [4], in experiment [5] and in [6] was “inactive” throughout. Also, the Potency entry in experiment [18], in experiment [15], in [16], in experiment [9], in experiment [10] and in experiment [11] was “inactive” in each case. For the same compound, the Potency result in experiment [13] and in [14] was “inactive” each time.
For the compound `CC1=C(CC(=O)O)c2cc(F)ccc2/C1=C\c1ccc(S(C)(=O)=O)cc1`, the Potency result in experiment [1], in [2], in experiment [3], in experiment [4], in experiment [5] and in [6] was “inactive” in each case. The Potency entry in [11] and in experiment [13] was “inactive” in each case.
Consider `C=C(C)C(=O)OCCCCCCCCCCCCCCCCCC`, for which the activity change, negative = cytotoxicity in experiment [1] is 0.16% [at 19 µM]; in experiment [4], -5.03% [at 13.5 µM]; in experiment [6], -0.723% [at 13.5 µM]. For the same compound, the activation in [2] was 1.35% [at 15.8 µM]; in experiment [3], 0.174% [at 11.8 µM]; in [7], -0.137% [at 15.9 µM]; in experiment [9] it was -2.05% [at 19 µM]; in [12], -0.576% [at 19 µM]. The activity change, negative = inhibition is -19.6% [at 18.9 µM] in experiment [10] and -0.773% [at 18.9 µM] in experiment [14].
Turning to `[Cl][Bi]([Cl])([c]1ccccc1)([c]1ccccc1)[c]1ccccc1`, the Potency in [1] is 6.08 µM (active); in experiment [4] it was 4.05 µM (active); in experiment [6] it was 9.07 µM (active); in experiment [14], 13.6 µM (active). Also, the Potency entry in experiment [3], in [19], in experiment [17], in [15], in [16] and in [11] was “inactive” throughout. Moreover, the Potency result in experiment [13] is “inactive”.
Regarding `CCOC(=O)c1ccccc1OC`, the Potency entry in experiment [1], in experiment [4], in experiment [5], in experiment [6], in experiment [15] and in experiment [9] was “inactive” throughout. For the same compound, the Potency result in experiment [10], in experiment [11], in experiment [13] and in [14] was “inactive” each time.
